The results in this text go back to PubChem BioAssay (Tox21).

Results filed as inconclusive are left out. Active and inactive are the calls of the source. Unless noted, the call rests on the fitted dose curve.

Sequence of Vitamin D3 receptor (Homo sapiens) (P11473 whole entry, looked up): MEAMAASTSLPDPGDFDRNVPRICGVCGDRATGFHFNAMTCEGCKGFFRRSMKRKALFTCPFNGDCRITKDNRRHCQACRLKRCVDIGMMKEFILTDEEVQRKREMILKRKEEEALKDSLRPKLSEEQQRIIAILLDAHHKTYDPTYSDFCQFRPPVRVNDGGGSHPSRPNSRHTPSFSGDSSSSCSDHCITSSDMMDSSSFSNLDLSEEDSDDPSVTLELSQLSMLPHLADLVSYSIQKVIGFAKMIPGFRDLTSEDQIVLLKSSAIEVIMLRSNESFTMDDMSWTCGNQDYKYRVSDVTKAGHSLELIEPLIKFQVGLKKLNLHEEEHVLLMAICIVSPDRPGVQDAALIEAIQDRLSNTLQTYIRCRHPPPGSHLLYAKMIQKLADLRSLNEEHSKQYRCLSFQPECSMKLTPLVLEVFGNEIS

The first assay concerns the target Vitamin D3 receptor (Homo sapiens) (UniProt P11473). The assay is described as follows: qHTS assay to identify small molecule agonists of the vitamin D receptor (VDR) signaling pathway (AID 743222). The note with it: HEK293T VDR-UAS-bla, beta-lactamase FRET ratio, 16 h; series mostly up to 63.5 µM. In short, it runs like this:
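VDR-bla cells were plated 4 h at 37C/5% CO2, then exposed to compounds in DMSO for 16 h. After LiveBLAzer B/G FRET substrate addition and 2 h at room temperature, beta-lactamase reporter fluorescence was read.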
(In general: In qHTS, concentration-response curves come from the screen itself.)
Turning to `CCCCOCCOCCO`, the outcome was inactive.

Turning to `CC(C)(C)NC(=O)[C@H]1CC[C@H]2[C@@H]3CC[C@H]4NC(=O)C=C[C@]4(C)[C@H]3CC[C@]12C`, the outcome was inactive. The same measure, in the same setting: to `O=c1oc(=O)c2cc3c(=O)oc(=O)c3cc12` belongs “inactive”; to `CN1C(C(=O)Nc2ccccn2)=C(O)c2ccccc2S1(=O)=O`, “inactive”. `OCCO`: the result was inactive. In the case of `CC(CCC(=O)O)(c1ccc(O)cc1)c1ccc(O)cc1`, the result was inactive. For `COc1ccc(OC)c(C(O)CNC(=O)CN)c1` (stereo not drawn), the result was inactive. Turning to `CCCc1c(OCCCCc2nn[nH]n2)ccc(C(C)=O)c1O`, the result was inactive.

In the case of `CC1=CCC(C(C)(C)O)CC1` (stereo not drawn), the outcome was inactive. With `CC(C)Oc1ccc2c(=O)c(-c3ccccc3)coc2c1`, the outcome was inactive. On to `O=C1c2cccc(O)c2C(=O)c2c(O)cccc21`, for which the result was inactive. As to `CC(C)=CCC/C(C)=C\CO`, the result was inactive.

In the case of `C[Si](C)(C)O[Si](C)(C)C`, the result was inactive. Still for that read-out and setting: under `O=CCc1ccccc1` stands “inactive”; under `c1cc(-c2ccncc2)ccn1`, “inactive”. Same read-out and setting: under `CCCC(=O)O` stands “inactive”; under `c1ccc2cc(Nc3ccc(Nc4ccc5ccccc5c4)cc3)ccc2c1`, “inactive”. `CCCCC(CC)COC(=O)c1ccc(N(C)C)cc1` (stereo not drawn): the outcome was inactive. For `CC(=O)c1ccccn1`, the outcome was inactive. Take `CCCCCCCCCCCO`: the result was inactive. On to `CC(C)OC=O`, for which the outcome was inactive. For the compound `COc1ccccc1/C=C/C=O`, the outcome was inactive. For the compound `O=CCCCC=O`, the result was inactive. Take `O=C(c1ccccc1)c1ccccc1O`: the outcome was inactive. On the same count and under the same terms, to `Nc1ccccc1N` belongs “inactive”; to `COc1ccc(C(=O)CC(=O)c2ccc(C(C)(C)C)cc2)cc1`, “inactive”; to `C[C@]12CC[C@H]3[C@@H](CCC4=CC(=O)CC[C@@]43C)[C@@H]1CC[C@@H]2C(=O)CO`, “inactive”. The same measure, in the same setting: under `Nc1ccc(S(=O)(=O)Nc2cnc3ccccc3n2)cc1` stands “inactive”. For `Cc1ncc[nH]1`, the outcome was inactive.

Another assay has the same target. Briefly: qHTS assay to identify small molecule antagonists of the vitamin D receptor (VDR) signaling pathway (AID 743223; active means well fitted inhibition curve with a large enough effect in the signal ratio in the repeat runs, not every such curve was filed as active; the % refers to the signal ratio). The note with it: VDR-UAS-bla HEK293T, beta-lactamase FRET ratio, 16 h; series mostly up to 61 µM. Summed up: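 Antagonist mode uses 1alpha,25-dihydroxyvitamin D3 at 3 nM final as stimulus. VDR-bla cells receive compounds in DMSO, incubate 16 h at 37C, then a beta-lactamase FRET substrate for 2 h at room temperature before fluorescence measurement.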
For the compound `CCCCOCCOCCO`, the result was inactive. Same read-out and setting: to `O=c1oc(=O)c2cc3c(=O)oc(=O)c3cc12` belongs “inactive”. For the compound `CN1C(C(=O)Nc2ccccn2)=C(O)c2ccccc2S1(=O)=O`, the outcome was inactive. For `OCCO`, the outcome was inactive. For the compound `CC(CCC(=O)O)(c1ccc(O)cc1)c1ccc(O)cc1`, the result was inactive. As to `COc1ccc(OC)c(C(O)CNC(=O)CN)c1` (stereo not drawn), the result was inactive. On to `CC1=CCC(C(C)(C)O)CC1` (stereo not drawn), for which the result was inactive. Turning to `CC(C)Oc1ccc2c(=O)c(-c3ccccc3)coc2c1`, the result was inactive.

Regarding `O=C1c2cccc(O)c2C(=O)c2c(O)cccc21`, the result was inactive. As for `CC(C)=CCC/C(C)=C\CO`, the outcome was inactive. Regarding `C[Si](C)(C)O[Si](C)(C)C`, the outcome was inactive. Regarding `CC(=O)O[C@]1(C(C)=O)CC[C@H]2[C@@H]3C=C(Cl)C4=CC(=O)[C@@H]5C[C@@H]5[C@]4(C)[C@H]3CC[C@@]21C`, the result was inactive. As to `O=CCc1ccccc1`, the result was inactive. In the case of `c1ccc2sc(SSN3CCOCC3)nc2c1`, the result was inactive.

On to `c1cc(-c2ccncc2)ccn1`, for which the result was inactive. In the case of `CCCC(=O)O`, the result was inactive. For `c1ccc2cc(Nc3ccc(Nc4ccc5ccccc5c4)cc3)ccc2c1`, the outcome was inactive.

Consider `CCCCC(CC)COC(=O)c1ccc(N(C)C)cc1` (stereo not drawn), for which the outcome was inactive. With `CC(=O)c1ccccn1`, the result was inactive. Turning to `CCCCCCCCCCCO`, the outcome was inactive. In the case of `CC(C)OC=O`, the outcome was inactive. Consider `COc1ccccc1/C=C/C=O`, for which the outcome was inactive. On the same count and under the same terms, to `O=C(O)c1ccccc1Nc1cccc(C(F)(F)F)c1` belongs “inactive”; to `O=CCCCC=O`, “inactive”.

In the case of `O=C(c1ccccc1)c1ccccc1O`, the outcome was inactive.

In the case of `COc1ccc(C(=O)CC(=O)c2ccc(C(C)(C)C)cc2)cc1`, the result was inactive. On to `CNCCCC12CCC(c3ccccc31)c1ccccc12`, for which the outcome was inactive. With `Nc1ccc(S(=O)(=O)Nc2cnc3ccccc3n2)cc1`, the outcome was inactive. As for `Cc1ncc[nH]1`, the result was inactive.
